# Source: PubChem BioAssay AID1159580 (chemical genetic matrix, 2015)
# Values joined by “and” are separate entries in the source; they are usually repeats but may differ in a detail not shown here. Identical values can stand only once. Screen size: about 5,500 compounds; about 2,000 (36%) were called active. Inconclusive results (about 18%) are left out. The list shows a part of the results. A number with no mark means an inactive call. No stated cut-off is given here; in the data, active means normalized growth mostly below about 0.91 (no sharp cut-off); inconclusive means no clear call, values can overlap the other calls; inactive means mostly above about 0.92.
# Assay: chemical genetic growth profiling, strain panel (AID 1159580);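 further: tested at 20 µM; growth read once vehicle control cultures reached saturation at 30 °C; 1 = growth at the plate median or of vehicle wells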
# Details: S. cerevisiae deletion strains, growth OD
smiles,measurement,setting,value
CN(C)CCCO[C@H]1[C@@H](C(O)CO)OC2OC(C)(C)O[C@@H]21 (some centres not stated),normalized growth,"locus YAL013W, strain DEP1, stronger effect = lower value",0.928
same,normalized growth,"locus YAL021C, strain ccr4, stronger effect = lower value",1
same,normalized growth,"locus YAL026C, strain drs2, stronger effect = lower value",0.98
same,normalized growth,"locus YAL030W, strain snc1, stronger effect = lower value",0.98
same,normalized growth,"locus YBL061C, strain skt5, stronger effect = lower value",0.98
same,normalized growth,"locus YBR009C, strain hhf1, stronger effect = lower value",0.985
same,normalized growth,"locus YBR021W, strain FUR4, stronger effect = lower value",0.953
same,normalized growth,"locus YBR023C, strain chs3, stronger effect = lower value",0.98
same,normalized growth,"locus YBR171W, strain sec66, stronger effect = lower value",0.964
same,normalized growth,"locus YBR229C, strain ROT2, stronger effect = lower value",0.993
same,normalized growth,"locus YBR231C, strain swc5, stronger effect = lower value",0.992
same,normalized growth,"locus YBR279W, strain paf1, stronger effect = lower value",1.01
same,normalized growth,"locus YCL011C, strain gbp2, stronger effect = lower value",0.956
same,normalized growth,"locus YCL016C, strain dcc1, stronger effect = lower value",0.973
same,normalized growth,"locus YCL029C, strain bik1, stronger effect = lower value",0.984
same,normalized growth,"locus YCL061C, strain MRC1, stronger effect = lower value",0.987
same,normalized growth,"locus YCL069W, strain vba3, stronger effect = lower value",0.996
same,normalized growth,"locus YCR088W, strain abp1, stronger effect = lower value",0.994
same,normalized growth,"locus YDL005C, strain med2, stronger effect = lower value",0.995
same,normalized growth,"locus YDL035C, strain GPR1, stronger effect = lower value",0.946
same,normalized growth,"locus YDL040C, strain nat1, stronger effect = lower value",0.995
same,normalized growth,"locus YDL074C, strain BRE1, stronger effect = lower value",0.871
same,normalized growth,"locus YDL101C, strain DUN1, stronger effect = lower value",0.994
same,normalized growth,"locus YDL134C, strain PPH21, stronger effect = lower value",0.991
same,normalized growth,"locus YDL185W, strain tfp1, stronger effect = lower value",0.98
same,normalized growth,"locus YDL192W, strain arf1, stronger effect = lower value",0.966
same,normalized growth,"locus YDR001C, strain nth1, stronger effect = lower value",0.968
same,normalized growth,"locus YDR069C, strain doa4, stronger effect = lower value",0.989
same,normalized growth,"locus YDR101C, strain arx1, stronger effect = lower value",0.981
same,normalized growth,"locus YDR137W, strain rgp1, stronger effect = lower value",0.963
same,normalized growth,"locus YDR150W, strain NUM1, stronger effect = lower value",0.995
same,normalized growth,"locus YDR159W, strain sac3, stronger effect = lower value",0.982
same,normalized growth,"locus YDR162C, strain NBP2, stronger effect = lower value",1.08
same,normalized growth,"locus YDR195W, strain ref2",0.995
same,normalized growth,"locus YDR297W, strain sur2, stronger effect = lower value",0.992
same,normalized growth,"locus YDR318W, strain mcm21, stronger effect = lower value",0.933
same,normalized growth,"locus YDR334W, strain swr1, stronger effect = lower value",0.938
same,normalized growth,"locus YDR335W, strain msn5, stronger effect = lower value",0.981
same,normalized growth,"locus YDR388W, stronger effect = lower value",0.989
same,normalized growth,"locus YDR392W, strain spt3, stronger effect = lower value",0.921
same,normalized growth,"locus YDR502C, strain sam2, stronger effect = lower value",0.937
same,normalized growth,"locus YEL003W, strain gim4, stronger effect = lower value",0.98
same,normalized growth,"locus YEL037C, strain rad23, stronger effect = lower value",0.977
same,normalized growth,"locus YEL061C, strain CIN8 (second series), stronger effect = lower value",0.975
same,normalized growth,"locus YEL061C, strain CIN8, stronger effect = lower value",0.993
same,normalized growth,"locus YER015W, strain faa2, stronger effect = lower value",0.991
same,normalized growth,"locus YER016W, strain bim1, stronger effect = lower value",0.999
same,normalized growth,"locus YER110C, stronger effect = lower value",0.946
same,normalized growth,"locus YER111C, strain swi4, stronger effect = lower value",0.986
same,normalized growth,"locus YER155C, strain BEM2 (second series), stronger effect = lower value",0.98
same,normalized growth,"locus YER155C, strain BEM2, stronger effect = lower value",1
same,normalized growth,"locus YER167W, strain BCK2, stronger effect = lower value",0.915
same,normalized growth,"locus YFR010W, strain ubp6, stronger effect = lower value",0.971
same,normalized growth,"locus YGL078C, strain dbp3, stronger effect = lower value",1
same,normalized growth,"locus YGL086W, strain mad1, stronger effect = lower value",0.926 (active)
same,normalized growth,"locus YGL167C, strain pmr1, stronger effect = lower value",0.984
same,normalized growth,"locus YGL173C, strain kem1, stronger effect = lower value",0.964
same,normalized growth,"locus YGL227W, strain vid30, stronger effect = lower value",0.987
same,normalized growth,"locus YGL240W, strain doc1, stronger effect = lower value",1
same,normalized growth,"locus YGL248W, strain PDE1, stronger effect = lower value",0.977
same,normalized growth,"locus YGL253W, strain hxk2, stronger effect = lower value",0.996
same,normalized growth,"locus YGR078C, strain PAC10, stronger effect = lower value",0.907
same,normalized growth,"locus YGR135W, strain pre9, stronger effect = lower value",0.929
same,normalized growth,"locus YGR229C, strain SMI1, stronger effect = lower value",0.8 (active)
same,normalized growth,"locus YGR252W, strain gcn5, stronger effect = lower value",0.849
same,normalized growth,"locus YHR013C, strain ard1, stronger effect = lower value",0.973
same,normalized growth,"locus YHR027C, strain rpn1, stronger effect = lower value",0.968
same,normalized growth,"locus YHR030C, strain SLT2, stronger effect = lower value",0.984 and 0.969
same,normalized growth,"locus YHR079C, strain IRE1 (second series), stronger effect = lower value",0.977
same,normalized growth,"locus YHR079C, strain IRE1, stronger effect = lower value",0.984
same,normalized growth,"locus YHR094C, strain hxt1, stronger effect = lower value",0.986
same,normalized growth,"locus YHR129C, strain ARP1, stronger effect = lower value",0.963
same,normalized growth,"locus YHR142W, strain chs7, stronger effect = lower value",0.946
same,normalized growth,"locus YHR200W, strain rpn10, stronger effect = lower value",0.948
same,normalized growth,"locus YIL066C, strain RNR3, stronger effect = lower value",0.951
same,normalized growth,"locus YIL073C, strain SPO22, stronger effect = lower value",0.932
same,normalized growth,"locus YIL125W, strain kgd1, stronger effect = lower value",0.993
same,normalized growth,"locus YIR030C, strain dcg1, stronger effect = lower value",0.986
same,normalized growth,"locus YJL092W, strain hpr5, stronger effect = lower value",0.987
same,normalized growth,"locus YJL095W, strain BCK1 (second series), stronger effect = lower value",0.993
same,normalized growth,"locus YJL095W, strain BCK1, stronger effect = lower value",0.883 and 0.978
same,normalized growth,"locus YJL115W, strain asf1, stronger effect = lower value",0.963
same,normalized growth,"locus YJL129C, strain trk1, stronger effect = lower value",1.01
same,normalized growth,"locus YJL134W, strain LCB3, stronger effect = lower value",0.993
same,normalized growth,"locus YJL154C, strain vps35, stronger effect = lower value",0.966
same,normalized growth,"locus YJL164C, strain tpk1, stronger effect = lower value",0.998
same,normalized growth,"locus YJL166W, strain qcr8, stronger effect = lower value",0.969
same,normalized growth,"locus YJL168C, strain set2, stronger effect = lower value",0.985
same,normalized growth,"locus YJL187C, strain SWE1 (second series), stronger effect = lower value",0.989
same,normalized growth,"locus YJL187C, strain SWE1, stronger effect = lower value",0.994
same,normalized growth,"locus YJR043C, strain POL32, stronger effect = lower value",0.85 (active)
same,normalized growth,"locus YJR066W, strain TOR1, stronger effect = lower value",0.97
